The record followed here is PubChem BioAssay (Tox21).

Unmarked numbers belong to inactive results. Results filed as inconclusive are left out. Active and inactive are the calls of the source. Calls follow the shape of the dose curve; as a rule, active = well fitted curve in the direction sought with a large enough effect in the repeat runs; inconclusive = weak or mixed curves; inactive = no such curve, though single readings can be large; an effect the other way counts as inactive or inconclusive.

Experiment [1] in a line: Human pregnane X receptor (PXR) small molecule agonists, qHTS cell viability counter screen (AID 1346977). Also: nearly all actives have a fitted effect of over 50% in size. Also: potency is read from the fitted curve at half-maximal effect. In outline:
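PXR-Luc HepG2 cells in medium with 5% charcoal-stripped FBS were pre-incubated 5hr, then exposed to compounds for 24hr at 37C. Viability was read in the same wells by CellTiter-Fluor fluorescence, reagent added after 23hr with a 1hr incubation.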

The nature of experiment [2]: Caspase-3/7 induction in HepG2 cells by small molecules, qHTS assay (AID 1346978). Also: nearly all actives have a fitted effect of over 15% in size. Summed up: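 Wild-type HepG2 cells (2,000/well) were settled 5 h at 37 C, 5% CO2, then exposed to compounds in DMSO for 17 h. Caspase-3/7 activity was read by luminescence 30 min after adding Caspase-Glo 3/7 reagent at room temperature.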
For orientation: In qHTS, concentration-response curves come from the screen itself.

A short description of experiment [3]: Caspase-3/7 induction in CHO-K1 cells by small molecules, qHTS cell viability counter screen (AID 1346979). Also: nearly all actives have a fitted effect of over 35% in size. Also: potency is read from the fitted curve at half-maximal effect. Summed up: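 Wild-type CHO-K1 cells were seeded at 1,500 per well, rested 5hr at 37 C, then exposed to compounds in DMSO. After 16hr, CellTiter-Fluor reagent was added and fluorescence read 1hr later as the viability measure.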
The nature of experiment [4]: Caspase-3/7 induction in HepG2 cells by small molecules, qHTS cell viability counter screen (AID 1346981). Also: nearly all actives have a fitted effect of over 30% in size. Also: potency is read from the fitted curve at half-maximal effect. As to activity change, negative = cytotoxicity: series mostly up to about 92 µM. Summed up:
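HepG2, WT, 2,000 cells/well; 5 hr pre-incubation 37 C/5% CO2; compound pin-transferred from DMSO; 16 hr exposure; CellTiter-Fluor, 1 hr; fluorescence read.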

Experiment [5] has as its target Nuclear receptor subfamily 1 group I member 2 (Homo sapiens) (UniProt O75469). The experiment can be described thus: Human pregnane X receptor (PXR) small molecule agonists, qHTS assay (AID 1346982). Also: nearly all actives have a fitted effect of over 35% in size. Also: potency is read from the fitted curve at half-maximal effect. In outline:
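Luciferase signal from ONE-Glo (30 min, room temperature) measured activation of hPXR-driven CYP3A4 reporter expression in PXR-Luc HepG2 cells treated with compounds for 24 hr at 37 C.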

Experiment [6] concerns the target Nuclear receptor subfamily 1 group I member 2 (Rattus norvegicus) (UniProt Q9R1A7). The experiment can be described thus: Rat pregnane X receptor (rPXR) activation by small molecules, qHTS assay (AID 1346983). Also: nearly all actives have a fitted effect of over 20% in size. Also: potency is read from the fitted curve at half-maximal effect. As to conditions: rPXR luciferase reporter cells, One-Glo luminescence, 24 h; max activation: active compounds read high. Summed up: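 Cell-based rPXR luciferase reporter assay, 2,000 cells per well, rested 5hr at 37 C before compound addition in DMSO, then 24 hr at 37 C. One-Glo reagent was added and luminescence read after 30 min at room temperature.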

Experiment [7] addresses Nuclear receptor subfamily 1 group I member 2 (Homo sapiens) (UniProt O75469). The experiment can be described thus: CYP3A4 induction through human pregnane X receptor (PXR) by small molecules, qHTS assay (AID 1346984). Also: nearly all actives have a fitted effect of over 40% in size. In outline:
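Luminescence readout: luciferase signal after One-Glo (30 min, room temperature), following 3 h at 37C with 3uM final Luciferin-IPA P450 substrate. Cells were DPX-2 (HepG2, PXR/CYP3A4-luc co-transfected) dosed for 24 h.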

For experiment [8] the target is unchanged. The experiment can be described thus: Human pregnane X receptor (PXR) activation by small molecules, qHTS assay (AID 1346985). Also: nearly all actives have a fitted effect of over 40% in size. In outline:
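DPX-2 cells (HepG2 co-transfected with a PXR response element and a CYP3A4-promoter luciferase construct) were seeded at 2,000 per well, rested 5 hr at 37C, then exposed to DMSO-dissolved compounds for 24 hr. Activation was read as luciferase luminescence.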

Experiment [9] concerns the target Cytochrome P450 2D6 (Homo sapiens) (UniProt P10635). In words: Cytochrome P450 Family 2 Subfamily D Member 6 (CYP2D6) small molecule antagonists: luciferase reporter qHTS assay (AID 1671196). Also: nearly all actives have a fitted effect of over 50% in size. Also: potency is read from the fitted curve at half-maximal effect. As to activity change, negative = inhibition: series mostly up to about 120 µM. In outline: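 Read-out is luminescence from luciferin formed by CYP2D6 turnover of a proluciferin substrate, recorded as relative luminescence units. Reactions ran 1 h at room temperature after NADPH regeneration solution was added.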

The target in experiment [10] is Cytochrome P450 2C19 (Homo sapiens) (UniProt P33261). In words: Cytochrome P450 Family 2 Subfamily C Member 19 (CYP2C19) small molecule antagonists: luciferase reporter qHTS assay (AID 1671197). Also: nearly all actives have a fitted effect of over 65% in size. Also: potency is read from the fitted curve at half-maximal effect. As to activity change, negative = inhibition: series mostly up to about 120 µM. In outline:
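Relative luminescence units recorded 20 min after the detection reagent stopped a 1 h, 37C CYP2C19 reaction on proluciferin substrate, which was started by NADPH regeneration following 10 min room-temperature compound preincubation; ketoconazole positive control.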

The target of experiment [11] is Cytochrome P450 2C9 (Homo sapiens) (UniProt P11712). In words: Cytochrome P450 Family 2 Subfamily C Member 9 (CYP2C9) small molecule antagonists: luciferase reporter qHTS assay (AID 1671198). Also: nearly all actives have a fitted effect of over 50% in size. Also: potency is read from the fitted curve at half-maximal effect. As to activity change, negative = inhibition: series mostly up to about 120 µM. Summed up:
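CYP2C9 activity was measured with a P450-Glo proluciferin substrate. Enzyme–substrate mix was held with compound for 10 min at room temperature, then NADPH regeneration solution was added for 1 h at 37C. Luciferin product was read as luminescence.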
For orientation: A reporter such as luciferase makes a cellular process visible.

Experiment [12] concerns the target Voltage-gated inwardly rectifying potassium channel KCNH2 (Homo sapiens) (UniProt Q12809). The experiment can be described thus: Human Ether-a-go-go-Related Gene (hERG) channel small molecule antagonists: fluorescence cell-based qHTS assay (AID 1671200).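 Also: hERG-expressing U2OS cells given a thallium stimulus after FluxOR II dye loading; series mostly up to about 77 µM; nearly all actives have a fitted effect of over 50% in size.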 In outline: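 U2OS cells expressing the channel were plated at 1000 cells/well, incubated overnight at 37 C, then loaded with FluxOR II thallium-sensitive dye for 1 h at room temperature in the dark, with a further 10 min at room temperature before stimulation.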

Experiment [13] addresses Cytochrome P450 3A4 (Homo sapiens) (UniProt P08684). In words: Cytochrome P450 Family 3 Subfamily A Member 4 (CYP3A4) small molecule antagonists: luciferase reporter qHTS assay (AID 1671201). Also: nearly all actives have a fitted effect of over 50% in size. Also: potency is read from the fitted curve at half-maximal effect. As to activity change, negative = inhibition: series mostly up to about 120 µM. In outline: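 P450-Glo CYP3A4 system with proluciferin substrate; compounds preincubated 10 min RT with enzyme-substrate mix, then NADPH regeneration added for 1 h RT. Detection reagent 20 min, luminescence read as relative luminescence units.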

Experiment [14] can be described thus: Caspase-3/7 induction in CHO-K1 cells by small molecules, qHTS assay (AID 1346980). Also: nearly all actives have a fitted effect of over 15% in size. Summed up:
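Wild-type cells were seeded at 1,500 per well and settled 5 hr at 37 C, 5% CO2, then exposed to DMSO-dissolved compounds for 17 hr. Caspase-Glo 3/7 reagent was added, and luminescence was read after 30min at room temperature.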

The target in experiment [15] is Cytochrome P450 1A2 (Homo sapiens) (UniProt P05177). In words: Cytochrome P450 Family 1 Subfamily A Member 2 (CYP1A2) small molecule antagonists: luciferase reporter qHTS assay (AID 1671199). Summed up: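 P450-Glo CYP1A2, 1536-well qHTS: enzyme/proluciferin substrate + cpd (DMSO), 10 min RT; NADPH regen, 1 h RT; detection reagent, 20 min; luminescence, RLU.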
% is scaled to controls: 0 for no effect and ±100 for the full control effect.

Sequence of Cytochrome P450 2C9 (Homo sapiens) (P11712 whole entry, looked up): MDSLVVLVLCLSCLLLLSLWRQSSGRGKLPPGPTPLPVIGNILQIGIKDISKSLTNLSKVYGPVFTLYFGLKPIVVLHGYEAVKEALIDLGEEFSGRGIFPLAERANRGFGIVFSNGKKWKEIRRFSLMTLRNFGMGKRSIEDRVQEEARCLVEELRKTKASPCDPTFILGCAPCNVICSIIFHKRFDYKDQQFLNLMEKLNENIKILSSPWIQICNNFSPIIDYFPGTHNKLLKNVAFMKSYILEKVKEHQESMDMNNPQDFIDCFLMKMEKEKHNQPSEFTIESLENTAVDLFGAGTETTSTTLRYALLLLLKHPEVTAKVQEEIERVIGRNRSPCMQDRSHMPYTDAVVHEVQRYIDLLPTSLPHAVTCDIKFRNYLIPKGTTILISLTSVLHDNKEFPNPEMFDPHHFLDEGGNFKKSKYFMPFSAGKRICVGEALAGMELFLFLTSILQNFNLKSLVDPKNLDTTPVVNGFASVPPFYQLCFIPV
Sequence of Cytochrome P450 2D6 (Homo sapiens) (P10635 whole entry, looked up): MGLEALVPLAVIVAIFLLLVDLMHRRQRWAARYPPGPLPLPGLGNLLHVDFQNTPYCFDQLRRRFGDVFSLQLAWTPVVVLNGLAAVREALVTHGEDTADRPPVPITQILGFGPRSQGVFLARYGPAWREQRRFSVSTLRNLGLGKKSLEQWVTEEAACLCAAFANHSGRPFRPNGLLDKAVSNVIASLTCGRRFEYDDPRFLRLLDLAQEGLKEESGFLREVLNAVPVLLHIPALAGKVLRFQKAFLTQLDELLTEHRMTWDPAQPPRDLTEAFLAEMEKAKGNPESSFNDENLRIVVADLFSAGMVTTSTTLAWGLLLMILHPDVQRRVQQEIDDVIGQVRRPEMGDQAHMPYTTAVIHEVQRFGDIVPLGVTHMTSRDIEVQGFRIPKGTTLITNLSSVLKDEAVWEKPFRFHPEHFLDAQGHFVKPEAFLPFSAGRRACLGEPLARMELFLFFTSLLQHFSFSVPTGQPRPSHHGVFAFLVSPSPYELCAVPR
Sequence of Nuclear receptor subfamily 1 group I member 2 (Homo sapiens) (O75469 whole entry, looked up): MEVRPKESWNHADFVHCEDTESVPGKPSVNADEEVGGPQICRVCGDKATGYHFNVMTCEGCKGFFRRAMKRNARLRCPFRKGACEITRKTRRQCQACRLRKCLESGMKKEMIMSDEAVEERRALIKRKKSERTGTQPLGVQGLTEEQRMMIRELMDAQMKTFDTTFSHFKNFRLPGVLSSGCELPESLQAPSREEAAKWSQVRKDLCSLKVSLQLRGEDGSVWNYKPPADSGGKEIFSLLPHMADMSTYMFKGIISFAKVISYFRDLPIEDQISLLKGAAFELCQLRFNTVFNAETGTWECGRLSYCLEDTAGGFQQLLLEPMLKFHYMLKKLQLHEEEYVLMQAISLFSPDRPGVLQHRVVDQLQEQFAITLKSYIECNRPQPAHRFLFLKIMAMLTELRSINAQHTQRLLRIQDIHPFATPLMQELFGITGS
Sequence of Cytochrome P450 2C19 (Homo sapiens) (P33261 whole entry, looked up): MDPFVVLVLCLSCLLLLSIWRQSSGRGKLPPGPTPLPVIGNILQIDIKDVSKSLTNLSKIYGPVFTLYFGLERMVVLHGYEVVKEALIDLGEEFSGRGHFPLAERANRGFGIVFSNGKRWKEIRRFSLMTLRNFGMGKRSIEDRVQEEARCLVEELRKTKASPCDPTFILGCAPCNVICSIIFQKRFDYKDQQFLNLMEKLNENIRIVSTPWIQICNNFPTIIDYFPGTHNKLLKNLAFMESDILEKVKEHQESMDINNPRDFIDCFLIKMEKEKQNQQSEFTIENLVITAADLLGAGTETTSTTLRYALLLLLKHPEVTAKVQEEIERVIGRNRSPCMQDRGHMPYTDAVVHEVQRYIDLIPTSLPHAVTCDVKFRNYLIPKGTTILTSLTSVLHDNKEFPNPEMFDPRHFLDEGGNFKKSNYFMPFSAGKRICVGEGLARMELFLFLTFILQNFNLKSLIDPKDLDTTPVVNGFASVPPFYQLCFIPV
Sequence of Cytochrome P450 3A4 (Homo sapiens) (P08684 whole entry, looked up): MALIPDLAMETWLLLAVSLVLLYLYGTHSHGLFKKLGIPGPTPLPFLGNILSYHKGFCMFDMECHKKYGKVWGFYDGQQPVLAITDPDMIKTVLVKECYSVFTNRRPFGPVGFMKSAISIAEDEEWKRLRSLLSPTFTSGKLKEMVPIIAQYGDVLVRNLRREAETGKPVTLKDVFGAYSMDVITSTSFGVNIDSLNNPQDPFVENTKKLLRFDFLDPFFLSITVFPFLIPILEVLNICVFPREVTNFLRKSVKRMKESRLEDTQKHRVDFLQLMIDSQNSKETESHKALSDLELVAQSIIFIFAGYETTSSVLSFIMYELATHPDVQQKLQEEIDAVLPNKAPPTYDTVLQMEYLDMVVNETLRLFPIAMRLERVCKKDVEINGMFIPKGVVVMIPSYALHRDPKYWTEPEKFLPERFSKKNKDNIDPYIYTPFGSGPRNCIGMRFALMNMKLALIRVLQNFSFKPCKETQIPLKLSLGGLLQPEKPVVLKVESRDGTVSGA
Sequence of Voltage-gated inwardly rectifying potassium channel KCNH2 (Homo sapiens) (Q12809 whole entry, looked up): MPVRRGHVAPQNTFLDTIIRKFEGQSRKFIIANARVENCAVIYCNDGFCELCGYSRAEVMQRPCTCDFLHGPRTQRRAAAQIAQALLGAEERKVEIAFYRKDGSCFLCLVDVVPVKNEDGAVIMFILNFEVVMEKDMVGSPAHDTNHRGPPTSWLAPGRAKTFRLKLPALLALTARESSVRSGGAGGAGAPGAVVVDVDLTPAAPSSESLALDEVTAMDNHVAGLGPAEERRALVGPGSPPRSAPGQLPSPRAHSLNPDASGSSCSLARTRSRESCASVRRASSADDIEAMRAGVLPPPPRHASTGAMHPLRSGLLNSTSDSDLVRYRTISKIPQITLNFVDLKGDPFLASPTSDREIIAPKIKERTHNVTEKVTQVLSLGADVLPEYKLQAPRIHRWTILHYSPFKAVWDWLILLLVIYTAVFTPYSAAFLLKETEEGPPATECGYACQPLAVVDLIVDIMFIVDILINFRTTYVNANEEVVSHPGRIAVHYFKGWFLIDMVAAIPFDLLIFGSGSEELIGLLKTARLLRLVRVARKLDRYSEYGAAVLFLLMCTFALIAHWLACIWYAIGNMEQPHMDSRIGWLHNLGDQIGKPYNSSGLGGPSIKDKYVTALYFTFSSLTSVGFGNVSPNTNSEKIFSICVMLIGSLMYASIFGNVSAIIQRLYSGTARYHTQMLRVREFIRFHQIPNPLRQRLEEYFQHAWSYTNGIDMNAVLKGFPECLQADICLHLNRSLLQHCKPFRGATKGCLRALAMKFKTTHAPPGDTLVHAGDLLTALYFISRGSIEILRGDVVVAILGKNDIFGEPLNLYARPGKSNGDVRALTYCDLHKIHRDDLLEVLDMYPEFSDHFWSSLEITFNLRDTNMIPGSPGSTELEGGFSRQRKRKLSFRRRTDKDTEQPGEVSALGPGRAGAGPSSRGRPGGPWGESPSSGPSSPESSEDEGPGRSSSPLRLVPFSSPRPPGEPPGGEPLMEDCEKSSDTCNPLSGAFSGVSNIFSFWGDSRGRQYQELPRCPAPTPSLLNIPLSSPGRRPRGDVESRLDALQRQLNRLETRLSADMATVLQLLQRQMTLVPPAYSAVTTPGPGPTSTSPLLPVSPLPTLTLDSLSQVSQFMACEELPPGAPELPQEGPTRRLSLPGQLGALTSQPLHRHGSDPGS
Sequence of Nuclear receptor subfamily 1 group I member 2 (Rattus norvegicus) (Q9R1A7 whole entry, looked up): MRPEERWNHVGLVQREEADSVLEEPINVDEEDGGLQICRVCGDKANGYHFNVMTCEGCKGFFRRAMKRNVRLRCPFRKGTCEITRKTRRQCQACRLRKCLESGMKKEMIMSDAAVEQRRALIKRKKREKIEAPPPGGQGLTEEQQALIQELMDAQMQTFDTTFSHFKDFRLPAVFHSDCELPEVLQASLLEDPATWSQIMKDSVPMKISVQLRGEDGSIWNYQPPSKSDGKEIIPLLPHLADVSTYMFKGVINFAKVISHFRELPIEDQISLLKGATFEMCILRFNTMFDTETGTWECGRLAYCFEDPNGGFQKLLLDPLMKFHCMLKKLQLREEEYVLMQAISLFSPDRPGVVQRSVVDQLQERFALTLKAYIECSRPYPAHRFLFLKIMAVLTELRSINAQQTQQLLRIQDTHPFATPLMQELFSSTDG
Sequence of Cytochrome P450 1A2 (Homo sapiens) (P05177 whole entry, looked up): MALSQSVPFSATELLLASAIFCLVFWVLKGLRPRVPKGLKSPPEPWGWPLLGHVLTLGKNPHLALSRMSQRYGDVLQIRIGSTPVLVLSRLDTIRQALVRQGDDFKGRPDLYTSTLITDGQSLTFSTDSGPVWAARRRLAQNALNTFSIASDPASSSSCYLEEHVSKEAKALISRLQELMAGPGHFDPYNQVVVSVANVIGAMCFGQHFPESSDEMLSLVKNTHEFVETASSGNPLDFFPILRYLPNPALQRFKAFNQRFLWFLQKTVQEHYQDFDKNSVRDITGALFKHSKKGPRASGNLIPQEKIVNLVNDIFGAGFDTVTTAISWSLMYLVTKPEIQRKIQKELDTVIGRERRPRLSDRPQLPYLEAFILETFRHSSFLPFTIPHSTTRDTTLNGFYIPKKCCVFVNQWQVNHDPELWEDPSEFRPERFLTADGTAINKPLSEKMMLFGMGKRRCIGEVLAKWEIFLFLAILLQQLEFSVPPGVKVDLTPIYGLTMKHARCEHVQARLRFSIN

On to `CN1CCN(c2c(F)cc3c(=O)c(C(=O)O)cn4c3c2OCN4C)CC1`, for which the values for the activity change, negative = cytotoxicity in experiment [1], in [3] and in experiment [4] were 4.15% [at 19 µM], 3.06% [at 19 µM] and 8.88% [at 19 µM], respectively. In addition, the caspase activation in experiment [2] was 0.165% [at 19 µM]. For the same compound, the activation in experiment [5] was -8.38% [at 19 µM]. Moreover, the max activation in experiment [6] was -1.24%. For the same compound, the Potency result in [7] and in experiment [8] was “inactive” each time. Also, the activity change, negative = inhibition in experiment [9] was -1.32% [at 23.6 µM]; in experiment [10] it was -8.19% [at 23.6 µM]; in experiment [11], 9.24% [at 23.6 µM]; in experiment [12], -1.8% [at 15.8 µM]; in experiment [13], 3.15% [at 23.6 µM].
With `Cc1cc(S(=O)(=O)O)ccc1N=Nc1c(O)ccc2ccccc12`, the Potency was 24.3 µM (active) in [1], 27.3 µM (active) in [3], 30.6 µM (active) in experiment [4] and 20 µM (active) in experiment [10]. The Potency entry in experiment [2] and in experiment [12] was “inactive” in each case. In [14], the compound was classed as inactive.
On to `C[C@@H]1C[C@H]2[C@@H]3CCC4=CC(=O)C=C[C@]4(C)[C@@]3(F)[C@@H](O)C[C@]2(C)[C@H]1C(=O)CO`, for which the Potency entry in experiment [1], in experiment [2], in experiment [3], in [4], in experiment [7] and in experiment [8] was “inactive” throughout. Further, the Potency result in experiment [12] is “inactive”. The Potency is 18.8 µM (active) in experiment [5], 2.51 µM (active) in experiment [6], 8.71 µM (active) in experiment [10] and 15.5 µM (active) in experiment [11].
Take `O=C(O)c1ccc(CO)o1`: the Potency result in experiment [1], in [2], in experiment [3], in [4], in [5] and in experiment [10] was “inactive” in each case. Further, the Potency entry in experiment [12] and in experiment [13] was “inactive” in each case. For the same compound, the outcome in [14] was inactive. Besides, the Potency in experiment [9] is 18.2 µM (active).
Turning to `Cc1ccnc2ccccc12`, the Potency result in experiment [1], in experiment [2], in experiment [3], in experiment [5], in experiment [12] and in [13] was “inactive” throughout. Besides, the compound was called inactive in experiment [14].
On to `CN(C(=O)C(Cl)Cl)c1ccc(OC(=O)c2ccco2)cc1`, for which the Potency result in experiment [1], in experiment [2], in [3], in experiment [4], in experiment [5] and in experiment [9] was “inactive” each time. Besides, the Potency result in experiment [15] and in experiment [12] was “inactive” in each case. The Potency in experiment [11] is 15.5 µM (active).
As to `C/C(=N/NC(=O)c1ccncc1)C(=O)O`, the Potency result in experiment [1], in [2], in [3], in experiment [4], in experiment [5] and in experiment [11] was “inactive” throughout. Also, the Potency entry in experiment [15], in [12] and in experiment [13] was “inactive” each time. Moreover, in experiment [14], the call was inactive.
As to `C=CC(C)=CCC=C(C)C`, the Potency result in [1], in [2], in experiment [3], in [4], in experiment [9] and in [12] was “inactive” throughout. In experiment [14], the result was inactive. In addition, the Potency in experiment [13] was 28.3 µM (active).
On to `COc1ccc([C@@H]2Sc3ccccc3NC(=O)[C@@H]2O)cc1`, for which the Potency entry in [1], in [2], in experiment [3], in [4], in experiment [5] and in experiment [12] was “inactive” in each case. Further, in experiment [14], the compound was classed as inactive. Besides, the Potency is 21.9 µM (active) in [10] and 17.4 µM (active) in experiment [11].
As for `C/C=C(\C)C(=O)OCCC(C)CCC=C(C)C` (centres undefined), the Potency entry in experiment [1], in [2], in [3], in [5], in experiment [9] and in experiment [12] was “inactive” in each case. The compound was called inactive in experiment [14]. Besides, the results for the Potency in experiment [10], in experiment [11] and in experiment [13] were 20 µM (active), 39.9 µM (active) and 20 µM (active), respectively.
